Pf growth 96h: Primary qHTS for delayed death inhibitors of the malarial parasite plastid, 96 hour incubation; 320,000 tested, 6.9% active; AID 504834, 2011; P. falciparum luciferase reporter growth, 96 h; Potency, µM (titrated, usually from 28.7 µM), without a hit: top-dose activity change, negative = inhibition, most hits filed as inhibitors; active = well fitted inhibition curve with a large enough effect; inconclusive = small, poorly fitted or top-dose-only effect, or another doubt; inactive = no such curve, though single readings can be large or run the other way; also: potency is read from the fitted curve at half-maximal effect; % is scaled to controls: 0 for no effect and ±100 for the full control effect
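Cell-based qHTS: luciferase-tagged P. falciparum in erythrocytes (2% hematocrit, 0.05% parasitemia final) incubated with compounds for 96 hours, 37 C, 5% CO2; luciferase detection reagent then added and luminescence measured.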
Shiga inhibitor: A qHTS for Small Molecule Inhibitors of Shiga Toxin | inhibition, % at 38.7 µM | Vero cells, Shiga toxin protein synthesis inhibition reporter | 290,000 tested, 9.2% active; in the data active = inhibition mostly above about 28%, no sharp cut-off; inactive = mostly below about 43%; also: 0% is about no effect
NS1 inh: qHTS Assay for Inhibitors of Influenza NS1 Protein Function; Potency, µM (top dose mostly 46.1 µM), inactives show at the top dose activity, positive = more growth; 270,000 tested, 0.4% active; AID 2326, 2010; also: potency is read from the fitted curve at half-maximal effect; actives are rising curves; nearly all actives have a fitted effect of over 50% in size
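In this qHTS, NS1 from influenza A is expressed in budding yeast, where it slows growth. Cells are switched from glucose to 2% galactose medium (pH 6.0, -URA), treated with compound, and growth recovery is read at OD600.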
SARS PLpro yeast: qHTS of Yeast-based Assay for SARS-CoV PLP; S. cerevisiae expressing SARS-CoV PLpro, growth rescue; Potency, µM (doses to about 32.9 µM), for inactives: at the highest dose activity, positive = growth rescue, usual class: activators; 330,000 tested, 0.19% active; AID 485353, 2010; also: potency is read from the fitted curve at half-maximal effect; 0% is about no effect; nearly all actives have a fitted effect of over 55% in size
Cycloheximide cs: Cycloheximide Counterscreen for Small Molecule Inhibitors of Shiga Toxin; cell reporter, cycloheximide protein synthesis inhibition counterscreen; max response, %; 300,000 tested, 12% active; AID 2314, 2010; in the data active = max response mostly above about 13%, no sharp cut-off; inactive = mostly below about 14%; also: read at 38.3 µM for the half of the compounds with a filed dose; 0% is about no effect
Pf growth 48h: Primary qHTS for delayed death inhibitors of the malarial parasite plastid, 48 hour incubation; 310,000 tested, 5.9% active; P. falciparum luciferase growth in erythrocytes, 48 h; Potency, µM (top dose mostly 28.7 µM), for inactives: top-dose activity change, negative = inhibition, actives largely listed as inhibitors; AID 504832, 2011; active = well fitted inhibition curve with a large enough effect; inconclusive = small, poorly fitted or top-dose-only effect, or another doubt; inactive = no such curve, though single readings can be large or run the other way; also: potency is read from the fitted curve at half-maximal effect; % is scaled to controls: 0 for no effect and ±100 for the full control effect
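Luminescence readout; reporter = integrated firefly luciferase in P. falciparum. RBC culture at 2% hematocrit, 0.1% parasitemia final, 37 C/5% CO2; decreased signal taken as growth inhibition.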
Starred values were filed as active, the others as inactive; i = inactive; ? = inconclusive; · = no result shown; + = active, no number; [ ] = remark or other dose. Sampled rows, rich in hits. Any-hit rate of the full collection: about 21%. Unless noted, calls follow the shape of the full dose curve.

SMILES	Pf growth 96h	Shiga inhibitor	NS1 inh	SARS PLpro yeast	Cycloheximide cs	Pf growth 48h
CN(C)/C=N/N(C)c1ncccc1[N+](=O)[O-]	17%	-9	?	0%	-2	1%
CN(C)/C=N/NC(=O)c1ccccc1	57%	31	·	-1%	4	?
COC(=O)Cc1ccc(NC(=S)N2CCCC(C)C2)cc1 (configuration not stated)	66%	11	-5%	14%	41*	58%
Cc1ccc(-c2nnc(SCC#CCOC(=O)c3ccco3)o2)cc1	i	47	-73%	3%	27*	·
O=C(Nc1nccs1)c1ccc(COc2ccccc2)o1	-95%	84*	7%	6%	50*	51%
Cn1c(=O)n(C)c2cc(N3CCCCC3)c(NC(=O)c3ccccc3)cc21	?	11	5%	-4%	-3	?
COc1cc(O)c(C(CCN2CCCC2)c2ccc3c(c2)OCO3)c(OC)c1 (configuration not stated)	2.9µM*	-5	-1%	-1%	6	2.9µM*
COc1ccc(CNC(=O)COc2cc3c(c4oc(=O)cc(C)c24)CCC(C)(C)O3)cc1OC	7.4µM*	-5	1%	?	2	10µM*
COC(=O)c1ccc(N2CCC(C)CC2)c(N)c1	-97%	45	-9%	0%	38*	·
CC1CCCCN1CCNC(=O)CCc1nnc2n(Cc3ccccc3)c(=O)c3ccccc3n12 (configuration not stated)	?	5	5%	4%	-1	?
CCOC(=O)N1CCN(C(=O)CCc2c(C)nc3c(c(C)nn3-c3ccc(C)c(C)c3)c2C)CC1	·	-6	-42%	3%	-1	13µM*
CC(=O)[C@@]1(O)C(C)CC2C3C=C(C)C4=Cc5c(cnn5-c5ccccc5)C[C@]4(C)C3C(O)C[C@@]21C (some centres not stated)	10µM*	-15	?	-1%	1	5.2µM*
COc1cc(/C=C/c2ccc3cccc([N+](=O)[O-])c3n2)ccc1OCC#N	-19%	-6	15%	18%	16	-23%
COc1ccc(NC(=O)c2[nH]c(C)c(C(C)=O)c2C)cc1S(=O)(=O)Nc1ccc(Br)cc1	?	11	4%	0%	-2	?
Clc1ccsc1-c1ccnc(-n2cccc2)n1	23%	52*	-1%	-1%	22*	19%
C#CCNC(=O)/C=C/c1ccc(C)cc1	124%	46	7%	9%	36*	159%
O=C(COC(=O)c1ccc(CO)cc1)Nc1ccc(OC(F)F)cc1	25%	-9	·	0%	2	-16%
CCOC(Cn1ccc(=O)[nH]c1=O)OCC	15%	-1	5%	1%	-2	2%
C=CCN(c1ccccc1)S(=O)(=O)c1ccc(Cl)c(C(=O)OCC(=O)N(C)C2CCS(=O)(=O)C2)c1 (configuration not stated)	?	28	·	-2%	0	-7%
CC1Cc2ccccc2N1C(=O)CN1C(=O)NC(C)(CCc2ccccc2)C1=O (configuration not stated)	?	-2	12%	-1%	14*	-29%
CC(=O)Nc1ccc(/C(C)=N/NC(=O)c2ccc(F)cc2)cc1	-16%	+	-12%	3%	24*	2%
CCN(CC)CCC(=O)Nc1ccc2c(c1)N(C(=O)CN(CC)CC)c1ccccc1CC2	?	42	10%	-3%	1	10µM*
COc1ccc(NC(=O)CN(C)C(=O)c2ccc(OCc3ccccc3)c(OC)c2)cc1	?	·	·	2%	·	9%
O=C(NNc1ncnc2c1cnn2-c1ccccc1)c1cccs1	?	13	·	3%	13	33%
Cc1cc(-c2ccc(C(=O)O)s2)cnc1N	162%	76*	·	-6%	43*	264%
SMILES	Pf growth 96h	Shiga inhibitor	NS1 inh	SARS PLpro yeast	Cycloheximide cs	Pf growth 48h
O=C(CNC(=O)c1ccco1)NCC(=O)OCc1ccc(F)cc1	3.3µM*	12	3%	2%	-2	5%
O=C(CCCNS(=O)(=O)c1cccs1)N1CCN(c2ccc(F)cc2)CC1	-3%	-7	-12%	-5%	1	-15%
O=C(/C=C/c1c(F)cccc1Cl)Nc1ncccn1	?	61*	-21%	-36%	57*	204%
O=C(CSc1nnc(CNC(=O)c2ccco2)o1)Nc1cccc(Cl)c1	5.9µM*	-8	-5%	8%	-1	15%
CCOC(=O)N1CCN(C(=O)c2ccc3nc(N4CCC(C)CC4)sc3c2)CC1	163%	42*	-8%	4%	24*	?
CC(C)(C)c1ncc(S(=O)(=O)c2ccc(C(F)(F)F)cn2)c(N)n1	-2%	7	-1%	1%	1	?
C[C@]12CC[C@H]3c4ccc(O)cc4CC[C@@H]3[C@H]1C/C(=N/O)[C@H]2O	·	·	-2%	·	·	·
CCOC(=O)[C@@H]1[C@H]2COc3cc(OC)ccc3[C@@H]2N2C(=O)N(c3ccc(F)cc3)C(=O)[C@@]12C	·	·	·	1%	·	·
CC(C)CCN1C(=O)c2ccc(C(=O)NCc3ccccn3)cc2C1=O	3%	·	·	4%	·	23%
Cc1cc(NC(=O)C2CCCCC2)n(-c2nc3ccccc3[nH]2)n1	·	-8	-6%	-5%	1	9.3µM*
COc1ccc(C(=O)OCCCOC(=O)c2ccc(OC)cc2OC)c(OC)c1	-13%	-15	2%	-4%	-3	-6%
Cc1ccc(SCc2ccc(C(=O)Nc3nccs3)o2)cc1	-9%	81*	0%	-7%	38*	2%
O=C(N/N=C/c1cccc(NC(=O)c2ccc(Cl)cc2)c1)c1cccc(O)c1	356%	77*	-34%	0%	26*	90%
COC(=O)C(C(=O)OC)c1ncc(C(F)(F)F)cc1Cl	9%[1.15 µM]	20	5%	0%	-1	17%
O=C(Nc1ccc(S(=O)(=O)N2CCCC2)cc1)c1cccs1	?	8	-2%	-1%	8	?
CCc1ccc(/C=N/NC(=O)c2cc(-c3ccccc3OC)nc3ccccc23)s1	2.6µM*	-3	-5%	-3%	2	·
Cc1sc(=NC(=O)c2ccco2)n(C)c1-c1ccc(Cl)cc1	10µM*	47	-14%	-11%	3	?
CN1CCN(Cc2nc3c(c(=O)n(C)c(=O)n3C)n2CCc2ccccc2)CC1	·	·	-39%	·	·	·
CCN1C(=O)[C@H]2[C@@H](c3ccc(-c4ccc5c(c4)OCO5)cc3)N3CCC[C@@]3(C(=O)OC)[C@H]2C1=O	-14%	·	·	2%	·	?
